Experimental findings from ChEMBL document CHEMBL3433997, “St. Jude Leishmania screening dataset” (2016) are described below.

The target of the assay is Glucose transporter (Leishmania mexicana) (UniProt O61059). In words: ST_JUDE_LEISH: Cytotoxicity at 2uM final concentration against transgenic Leishmania Mexicana promastigotes LmGT2 that are glucose transport deficient and complemented with the L. Mexicana glucose transporter 2. Activity is measured by DNA content using SYBR green in vitro. Type of assay: functional.
In the case of `COCCOCCOCCn1ccc2c3c(N)nc(N)nc3ccc21`, the inhibition was 2.29%. On to `Cn1cnc2c(Nc3ccncc3)nc(-c3ccc(OC(F)(F)F)cc3)nc21`, for which the inhibition worked out at 2.19%. Turning to `Cn1c(Nc2cc(C(C)(C)C)on2)nc2cc(Nc3ccnc(Nc4cccc(S(=O)(=O)N5CCOCC5)c4)n3)ccc21`, the inhibition is -0.88%.

Take `Cc1cc(N[C@@H](Cc2ccccc2)C(=O)NCCc2ccccc2)nc(NCCc2cccs2)n1`: the inhibition was 1.55%. In the case of `CCC(C)NS(=O)(=O)c1ccc2nc(Nc3ccc(C)cc3)n(C3CCCCC3C)c2c1` (stereo not given), the inhibition is 2.03%. In the case of `CCCCN1CCN(CCCCNc2c3ccccc3nc3ccccc23)CC1`, the inhibition amounted to 22%. For the compound `CCCCNCC(O)COc1ccccc1-c1ccc(N/N=C/c2cccc3ccccc23)nn1` (stereo not given), the inhibition was 1.78%. With `COc1ccc(O)c(C(=O)c2cc(C(=O)NC3CCCCC3)c(=O)n(C3CCCCC3)c2)c1`, the inhibition was found to be 3.2%. For `COc1cccc(CNC(=O)NC2CCN(c3ccnc(Nc4ccc(F)cc4)n3)C2)c1` (stereo not given) the value was -1.51%. To `COc1ccc2c(NN=Cc3ccc(Cl)cc3)ccnc2c1` belongs 4.63%; to `CS(=O)(=O)CCNCc1cccc(-c2cc3nccc(Nc4ccc(Oc5ccccc5)cc4)c3cc2Cl)c1`, -0.97%. In the case of `Cc1cccc2nc(-c3ccc(-c4cccc(NC(=O)Nc5cccc(C#N)c5)c4)cc3)[nH]c12`, the inhibition was -1.23%. With `Cc1ccc(-n2cc(CNCCc3nc(C)c[nH]3)c(-c3ccc(F)cc3)n2)cc1`, the inhibition was found to be 2.6%. `O=C(OCC1CCN(Cc2ccccc2)C1)c1ccc(Cl)cc1` (stereo not given): the inhibition was 2.14%. To `COc1ccccc1Cc1c(C)nc2nc(N)nc(N)c2c1C` belongs 7.13%; to `Oc1c(CN2CCCC(C(F)(F)F)C2)cc(Cl)c2ccccc12` (stereo not given), 3.06%; to `COCCOc1ccc(Nc2nccc(-c3c(-c4cccc(NC(=O)c5c(F)cccc5F)c4)nn4ccccc34)n2)cc1F`, 1.25%. As for `CCCCN(CCCC)CCCCCCNc1c2ccccc2nc2ccccc12`, the inhibition was determined as 18.2%. Turning to `COc1ccc2nc(-c3ccc(C(=O)NCCCN4CCN(c5cc(Cl)ccc5OC)CC4)cc3OC)[nH]c2c1`, the inhibition was 3.01%. To `Cc1cccc(Nc2c(-c3cc(Br)ccc3O)nc3ncccn23)c1` belongs -1.33%; to `CC(O)C1CCCCN1C(=O)c1cccc(-c2cccc(-c3nc4ccccc4[nH]3)c2)c1` (stereo not given), -0.24%. For `CCc1ccc(CN2CCC(NC(=O)c3ccc(-c4ccc(N(C)C)cc4)s3)CC2)cc1`, the inhibition is 6.05%.

Turning to `CCCCCCCN1CCC(CC(=O)Nc2ccnc3ccc(OC)cc23)C(CC)C1` (stereo not given), the inhibition was -0.31%. With `CCN(CC)/C(=N/C(=N)Nc1ccc(Cl)c(Cl)c1)NCCCCCCN/C(=N\C(=N)Nc1ccc(Cl)c(Cl)c1)N(CC)CC`, the inhibition is -1.49%.

On to `CCCNCc1ccc(-c2ccc(CN(CC3CCCO3)C(=O)C3CC(=O)c4ccccc43)cc2)nc1` (stereo not given), for which the inhibition is 3.19%.

Consider `CCCCCC(C)C(C)c1cc(O)c2c(c1)OC(C)(C)CC2(O)c1ccnn1C` (stereo not given), for which the inhibition was determined as 3.24%. For `CCOC(=O)c1ccc(-c2cnc(N)c(-c3nc4cccc(C)c4[nH]3)c2)cc1` the value was 4.47%; for `CCC(C)C(COC(=O)c1cc(OC)c(OC)c(OC)c1)N(C)CCN(C)C(COC(=O)c1cc(OC)c(OC)c(OC)c1)C(C)CC` (stereo not given), -0.47%. `Cc1cccc(C)c1C1CCN(CCCCNC(=O)c2cc3ccccc3[nH]2)CC1`: the inhibition is 0.3%. `Cc1cc(C(=O)OCC(N)=O)c(C)n1-c1ccc(F)cc1`: the inhibition came out at 3.07%. As for `COc1cc(C)nc2ccc(NC(=O)Nc3ccccc3[N+](=O)[O-])cc12`, the inhibition was found to be 1.8%.

In the case of `O=C(Nc1ccc(S(=O)(=O)N2CCCC2)cc1)c1cc(-c2cccnc2)nc2ccc(Cl)cc12`, the inhibition was found to be 3.06%. Regarding `Cc1ccc(/C=C/C(=O)NC2CCC(N3CCC(c4ccccc4C)CC3)CC2)cc1F` (stereo not given), the inhibition stood at 13.7%. Regarding `O=C(Cc1ccc(NC(=O)c2ccc(O)c(-c3ccc(Cl)c(Cl)c3)c2)cc1)NCCN1CCOCC1`, the inhibition was -1.61%.

Regarding `COc1ccc(CNC(=O)Nc2cc3cc(-c4ccc(CN5CCCC5)cc4)ccc3n3c(C)nnc23)cc1`, the inhibition was determined as 0.89%. As to `O=C(C1CC1)N1c2ccccc2CCc2ccccc21`, the inhibition was -0.64%. Regarding `CC(C)C(NC(=O)Cc1cccc2ccccc12)C(=O)Nc1cccc(C#N)c1` (stereo not given), the inhibition is 2.76%. Take `O=C(Nc1ccc(Oc2ccccc2)cc1)N[C@H]1CCN(Cc2ccc(OCCCN3CCCCC3)cc2)C1`: the inhibition is -3.91%. With `Cn1cc(CN2CCCC(COC(c3ccccc3)c3ccccc3)C2)cn1` (stereo not given), the inhibition was 2.57%. In the case of `CN(CCC(O)c1ccc(Cl)c(Cl)c1)CC1CC1C(=O)c1ccccc1` (stereo not given), the inhibition came out at 5.49%.
